A selection: hits, their analogues and other compounds. The true share with any hit is near 2.4%.
D2 PAM-1 = potentiates the human D2 dopamine receptor allosterically; P14416; potentiation, % (concentration not given with the values); AID 624464; 360,000 tested, 0.23% active; DiscoveRx D2 beta-arrestin cells, luminescence, 90 min; 100% = 57 uM dopamine signal; in the data active = potentiation above about 50%; inconclusive = mostly about 30% to 49%
Target sequence (P14416 whole entry, looked up): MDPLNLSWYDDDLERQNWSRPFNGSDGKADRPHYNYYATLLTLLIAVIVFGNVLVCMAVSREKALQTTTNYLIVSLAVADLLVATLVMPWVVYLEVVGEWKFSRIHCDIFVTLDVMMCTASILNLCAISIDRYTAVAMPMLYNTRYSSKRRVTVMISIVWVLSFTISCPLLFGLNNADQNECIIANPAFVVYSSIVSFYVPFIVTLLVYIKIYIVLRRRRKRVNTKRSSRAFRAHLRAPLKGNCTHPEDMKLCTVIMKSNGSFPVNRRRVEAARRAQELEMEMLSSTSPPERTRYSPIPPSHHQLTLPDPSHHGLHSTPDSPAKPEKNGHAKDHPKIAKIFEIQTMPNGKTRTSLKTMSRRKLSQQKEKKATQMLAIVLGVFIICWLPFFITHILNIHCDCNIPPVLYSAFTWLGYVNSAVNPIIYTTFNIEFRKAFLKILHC
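PathHunter beta-arrestin assay in DiscoveRx D2 cells. Compounds were added with an EC20 of dopamine (50 nM final) for 90 min at 37 deg C. Luminescence was read 1 h after detection reagent, with 57 uM dopamine as the EC100 control.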
D2 antag = antagonizes the human D2 dopamine receptor; P14416; AID 485344; 340,000 tested, 2% active; HEK293 TREx D2 cells, calcium flux, dopamine EC80; inhibition, % at 10 µM; in the data active = inhibition above about 30%; inactive = below that, where a call was filed; also: 0% is about no effect
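Inhibition of EC80 dopamine-driven calcium flux, recorded kinetically, defines activity here; cells are a tetracycline-induced HEK293 T-REx line expressing force-coupled D2.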
D2 ag-1 = activates the human D2 dopamine receptor; P14416; activation, % at 2 µM; 340,000 tested, 0.53% active; HEK293 T-REx D2 cells, calcium flux agonist mode;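 active = activation over 3 SD above normal in the single-dose calcium agonist read, cut at about 30% in these data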; also: 0% is about no effect
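In this primary screen, compounds producing a positive calcium signal within 180 s of addition to tetracycline-induced, force-coupled HEK293 Trex D2 cells are flagged; cells are dye-loaded with a no-wash calcium kit beforehand.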
D2 PAM-2 = positive allosteric modulators of human D2 dopamine receptor. P14416. HEK293 T-REx D2, calcium flux, EC20 dopamine potentiation. potentiation, % at 10 µM. 340,000 tested, 0.34% active;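 active = potentiation over 3 SD above the plate norm, cut at about 30% in these data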; also: 0% is about no effect
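Potentiation of an EC20 dopamine calcium response measured kinetically over 180 s, after a preceding 180 s compound-only read flagging agonists. Cells: inducible Hek293 Trex D2 line, 4000/well, cultured overnight at 30 C before dye loading.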
D2 ag-2 = human D2 receptor agonism in beta-arrestin assay | 360,000 tested, 0.084% active | AID 624465 | DiscoveRx PathHunter D2 beta-arrestin, luminescence, 90 min; 100% = 57 uM dopamine signal | activation, % (concentration not given with the values) | P14416; in the data active = activation above about 40%; inconclusive = between about 15% and that limit
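Agonist mode: compounds alone added to overnight-plated D2 PathHunter cells for 90 min at 37 C, with 57 uM final dopamine (EC100) defining full response. Beta-arrestin recruitment detected by chemiluminescent reagent, read after 1 h at ambient temperature.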
* marks the source's active call; other numbers are inactive results; ? = inconclusive; . = not tested or not shown.

SMILES	D2 PAM-1	D2 antag	D2 ag-1	D2 PAM-2	D2 ag-2
CCOC(=O)c1cncn1C(C)c1ccccc1 (stereo not drawn)	-5	35*	11	-18	-5
CN(CCc1nnc(N)s1)[N+](=O)[O-]	2	48*	3	2	-3
O=C(C[N+]12CCC(CC1)C(OC(=O)c1ccccc1)C2)c1ccc([N+](=O)[O-])cc1 (stereo not drawn)	-2	33*	-1	4	0
COC(=O)C1=C(c2ccc(F)cc2OCc2ccccc2)C[C@@H]2CC[C@H]1N2C(=O)NC1CCN(Cc2ccccc2)CC1	-17	26	0	-19	-4
COC(=O)c1cncn1C(C)c1ccccc1 (stereo not drawn)	-4	20	-1	-2	-3
O=C(Nc1ccc(Br)cc1C(=O)c1ccccc1Cl)c1ccccc1F	.	.	.	-1	.
CCN1CCN(Cc2cc(C(C)(C)C)c(O)c(C(C)(C)C)c2)CC1	.	46*	-1	-23	.
c1cc2n(c1)-c1c(ccc3c1OCO3)CNC2c1ccc2c(c1)OCO2 (stereo not drawn)	-36	51*	0	1	-5
COCc1ccc(CN2CCCC(C(=O)c3sccc3C)C2)o1 (stereo not drawn)	-19	38*	1	-25	-1
COc1ccc(NC(=O)c2cccn(Cc3ccc(Cl)cc3)c2=O)c(OC)c1	.	.	1	.	.
COc1ccc(C(=O)C2CCCN(C3CSCCSC3)C2)c(OC)c1 (stereo not drawn)	-18	57*	1	-15	2
c1ccc(CCCN2CCN(CCOC(c3ccccc3)c3ccccc3)CC2)cc1	-26	.	.	.	3
CCN(CC)CCCOC(=O)C(OC(C)C)(c1ccccc1)c1ccccc1	-17	57*	-1	-25	-2
Fc1ccc(CNCCc2ccc3c(c2)OCO3)cc1	-32	-14	0	-2	1
O=Cc1c(C(=O)O)n(Cc2ccc(Cl)cc2)c2ccccc12	-11	5	31*	-7	-1
CC1CCN(C(=O)COC(=O)c2cn(C)c3ccccc23)CC1	-4	3	0	-18	-1
CCOc1ccc(CN2C(=O)c3ccccc3Sc3ccc(C(=O)N4CCC5(CC4)OCCO5)cc32)cc1	.	.	0	0	.
COc1ccccc1CN1CCN(Cc2ccc(Cl)cc2)CC1	-23	76*	1	-24	-1
COc1cccc(-n2c(/C=C/c3cccc(C)c3)nc3ccccc3c2=O)c1	.	.	1	-3	.
COc1ccc(NC(=O)CN2C(=O)C(C)N=C(c3ccccc3F)c3cc(Cl)ccc32)c(OC)c1 (stereo not drawn)	.	.	0	0	.
COc1ccccc1CN1CCCC(C(=O)c2ccccc2OC)C1 (stereo not drawn)	-25	-7	0	-16	2
CCN(CC)C(=O)c1ccc(NC(=O)CCn2nc(-c3ccc(Cl)cc3)c3ccccc3c2=O)cc1	.	.	-1	-9	.
CCOC(=O)c1c(C)n(Cc2ccco2)c2c1cc(O)c1ccccc12	72*	-9	1	-6	?
COc1ccccc1N1CCN(Cc2cccc(Br)c2)CC1	-2	76*	-1	-25	-4
O=C(COc1ccccc1Cl)N1CCN(CCc2ccccn2)CC1	.	.	-2	-3	.
SMILES	D2 PAM-1	D2 antag	D2 ag-1	D2 PAM-2	D2 ag-2
COC(=O)C1=C(c2cc3ccccc3s2)C[C@@H]2CC[C@H]1N2C(=O)NC1CC1	-17	.	.	.	0
CCCCc1nn2c(=O)cc(COC(=O)Cc3ccccc3)nc2s1	.	.	2	1	.
CCCCCCCCCOc1ccc2[nH]cc(CCN)c2c1	.	13	2	-18	.
COc1ccc(OCC(=O)N2CCN(Cc3cc(=O)n4nc(-c5ccc(OC)cc5)sc4n3)CC2)cc1	.	.	0	-5	.
COC(=O)C1=C(c2ccccc2OCc2ccccc2)C[C@@H]2CC[C@H]1N2C(=O)NC1CCN(Cc2ccccc2)CC1	-24	59*	0	-21	5
Cc1ccc(CN2C3CCCC2CC(NC(=S)NCc2ccccc2)C3)cc1 (stereo not drawn)	-2	104*	1	-30	-1
CN1CC[C@]2(c3cccc(O)c3)Cc3nc4ccccc4cc3C[C@H]2C1	.	40*	-1	-7	.
CCCN1CCC[C@@H]2Cc3nc(N)ncc3C[C@H]21	117*	.	.	.	126*

Bioassay records as filed in PubChem BioAssay.
